According to PubChem BioAssay (NCI):
The panel holds about 83,000 compounds, 20% with a hit somewhere; the sample as a whole holds those more often.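 Plates (96-well) were seeded with cells, treated with compound at one concentration, and incubated for 48 hours before percent growth was determined.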 A number with no mark means an inactive call. Calls of active or inactive are those of the source. The calls were made as follows: active = growth percent below 10; inactive = the rest.

What was measured:
Assay in all cases: NCI-60 one-dose screen, 48 h (100 = growth as untreated, 0 = no growth, -100 = all killed)
Conditions in all cases: 10 µM unless noted
DU-145 prostate = tested on: DU-145 prostate
K-562 leukemia = tested on: K-562 leukemia
MALME-3M melanoma = tested on: MALME-3M melanoma
MDA-MB-231 breast = tested on: MDA-MB-231 breast
RXF 393 renal = tested on: RXF 393 renal
SF-268 CNS = tested on: SF-268 CNS
SF-295 CNS = tested on: SF-295 CNS
SF-539 CNS = tested on: SF-539 CNS
UACC-257 melanoma = tested on: UACC-257 melanoma
M14 melanoma = tested on: M14 melanoma

SMILES	growth (DU-145 prostate)	growth (K-562 leukemia)	growth (MALME-3M melanoma)	growth (MDA-MB-231 breast)	growth (RXF 393 renal)	growth (SF-268 CNS)	growth (SF-295 CNS)	growth (SF-539 CNS)	growth (UACC-257 melanoma)	growth (M14 melanoma)
CCCc1n(Cc2ccc3ccccc3c2)cc[n+]1Cc1ccc2ccccc2c1	20.3%	2.49% (active)	-49.6% (active)	-80.1% (active)	-30.4% (active)	7.55% (active)	-1.49% (active)	1.21% (active)	-33.6% (active)	-28.4% (active)
COc1ccc(Oc2ccccc2NC(=O)CNC(=O)c2cccc3ccccc23)cc1	17.5% [5 µM]	8.48% [5 µM] (active)	72.9% [5 µM]	29.4% [5 µM]	10.3% [5 µM]	44.1% [5 µM]	13.2% [5 µM]	-21.5% [5 µM] (active)	48.6% [5 µM]	12.6% [5 µM]
O=C(CNC(=O)c1cccc2ccccc12)Nc1ccccc1Cc1ccccc1	48.4% [5 µM]	12.3% [5 µM]	46.8% [5 µM]	64.1% [5 µM]	47.2% [5 µM]	48.6% [5 µM]	17.1% [5 µM]	26.7% [5 µM]	25.4% [5 µM]	10.6% [5 µM]
CC(C)=CCCC(C)c1ccc(C)c2c1OCN(CC1CCNCC1)C2 (stereo not given)	93.9%	0.575% (active)	94.1%	68.8%	55.2%	93%	98.7%	76.9%	24.6%	-95.4% (active)
CC(=O)N1N=C(c2ccc(Cl)cc2)CC1c1c(C)nn(-c2ccccc2)c1N(C)Cc1ccccc1 (stereo not given)	94.5%	61.9%	83.1%	81.1%	72.7%	77.8%	82.7%	93.8%	50.4%	79.9%
N#Cc1c(-c2ccccc2)cc(-c2ccccc2)n(CCCCCCC(=O)O)c1=O	116%	94.3%	94.5%	94.8%	92.7%	97.8%	94.1%	97.4%	109%	101%
Cc1ccc2nc3c(n2c1)C(=O)C(=O)c1ccccc1-3	-89.5% (active)	-48.3% (active)	-85.2% (active)	-48.8% (active)	-91.3% (active)	-78.2% (active)	-71.1% (active)	-90.1% (active)	-90.3% (active)	-81.3% (active)
CCOc1cc(/C=C/C(=O)CC(=O)/C=C/c2ccc(OC(=O)CNc3nc4ccc(OC)cc4s3)c(OCC)c2)ccc1OC(=O)CNc1nc2ccc(OC)cc2s1	15.5%	2.04% (active)	94.4%	64.5%	-29.9% (active)	26%	63.5%	3.65% (active)	67.6%	21.1%
Cc1ccc2nc(SCC(=O)Nc3ccc(-c4nc5ccccc5s4)c(Cl)c3)[nH]c2c1	132%	109%	131%	113%	98.6%	105%	106%	109%	96.9%	111%
CCSc1nc(-c2cccs2)n2nc(-c3ccco3)cc2n1	113%	100%	107%	91.6%	107%	102%	99.4%	100%	103%	109%
Cc1ccc(/C=C(/C#N)n2nnc3ncccc32)cc1	-27.2% (active)	5.03% (active)	22.7%	-3.95% (active)	-28.4% (active)	25.3%	27.8%	-53.8% (active)	31.1%	-4.85% (active)
COc1cc(C(=O)/C=C/c2cccc(Nc3ccnc4cc(Cl)ccc34)c2)cc(OC)c1OC	-0.714% (active)	-6.81% (active)	9.8% (active)	-5.45% (active)	-71.9% (active)	-16.6% (active)	3.06% (active)	-46.1% (active)	30.6%	-11.6% (active)
O=C(CC(C(=O)c1ccccc1)N1CCN(Cc2ccccc2)CC1)c1ccccc1 (stereo not given)	86.2%	19.5%	110%	96%	95%	106%	109%	93.8%	93.7%	77.9%
CCCCc1n(Cc2ccc3ccccc3c2)cc[n+]1Cc1ccc2ccccc2c1	13.6%	-17.9% (active)	-52.8% (active)	-92.9% (active)	-42.7% (active)	-12.6% (active)	-14.1% (active)	-4.06% (active)	-33.8% (active)	-75.2% (active)
COc1cc(/C=C/C(=O)CC(=O)/C=C/c2ccc(OC(=O)C3C4CC5CC(C4)CC3C5)c(OC)c2)ccc1OC(=O)C1C2CC3CC(C2)CC1C3 (stereo not given)	120%	95.1%	78.4%	116%	110%	104%	98.9%	108%	102%	105%
COc1cc(Cl)cc(-c2nn(-c3cccc(NC(=O)c4cc(C(F)(F)F)cc(C(F)(F)F)c4)c3)cc2-c2ccncc2)c1	78.2%	38%	104%	56.7%	67.7%	89.2%	42.1%	80%	79.3%	67.3%
CCOC(=O)CCN(c1c(Cl)ssc1=O)C(C)C	100%	106%	111%	104%	87.8%	113%	119%	97.7%	95.5%	84.7%
CCOc1cc(/C=C/C(=O)C(C(=O)/C=C/c2ccc(OC(=O)CNc3nc4ccccc4[nH]3)c(OCC)c2)C(=O)CNc2nc3ccccc3[nH]2)ccc1OC(=O)CNc1nc2ccccc2[nH]1	-24.8% (active)	-26.2% (active)	-35.1% (active)	-16.3% (active)	-71.4% (active)	8.48% (active)	-20.4% (active)	-33.4% (active)	21.1%	-6.17% (active)
N#Cc1c(-c2ccccc2)cc(-c2ccccc2)n(CCC(=O)O)c1=O	81.5%	14.7%	51.4%	58.9%	53%	67.4%	37.3%	62.5%	55.5%	25.5%
COc1cc(/C=C/C(=O)C(C(=O)/C=C/c2ccc(OC(=O)CCNc3nnc(C)s3)c(OC)c2)C(=O)CCNc2nnc(C)s2)ccc1OC(=O)CCNc1nnc(C)s1	-14.5% (active)	-11.8% (active)	-29.7% (active)	-4.77% (active)	-70.2% (active)	19.8%	2.23% (active)	-15.8% (active)	46.5%	-2.91% (active)
CC(C)Cn1cnc2c(NCn3nc(-c4cc(Cl)cc(Cl)c4Cl)n(/N=C/c4ccc(Cl)cc4)c3=S)nc3ccccc3c21	106%	53.8%	109%	73.4%	80.7%	102%	71.9%	90.4%	77.2%	104%
O=C1C2C(C(=O)N1CC[Se][Se]CCN1C(=O)C3C(C1=O)[C@H]1C=C[C@@H]3C1)[C@H]1C=C[C@@H]2C1 (stereo not given in full)	-46.7% (active)	7.86% (active)	-35.6% (active)	-33.8% (active)	-89% (active)	-45.8% (active)	-78.2% (active)	-86.7% (active)	-63.8% (active)	-20% (active)
O=C(/C=C/c1ccc(C(F)(F)F)cc1)c1ccc(Nc2nc(NCCO)nc(NCCO)n2)cc1	52.9%	11.7%	66.2%	71%	74.2%	54%	44.6%	29.3%	80.8%	65.4%
